From PubChem BioAssay (NCATS) come the findings set out here.

Structures are written as SMILES. Results filed as inconclusive are left out. Values without a mark were called inactive. Calls of active or inactive are those of the source. Calls come from the whole dose curve; as a rule, active = well fitted curve in the direction sought with a large enough effect; inconclusive = small, poorly fitted or top-dose-only effect, or another doubt; inactive = no such curve, though single readings can be large; an effect the other way counts as inactive or inconclusive.

The nature of assay [1]: qHTS Assay for Identifying Gametocytocidal Compounds (AID 743244). Note: potency is the fitted concentration of half-maximal effect. The conditions noted are these: P. falciparum 3D7 stage III-V gametocytes, alamarBlue, 72 h; max response: active compounds read low. Summed up: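 P. falciparum 3D7 stage III–V gametocytes (20,000 cells/well) were exposed to compounds for 72 h at 37 °C, 5% CO2. AlamarBlue was then added for 24 h; decreased resorufin fluorescence (Ex 525/Em 598 nm) indicated loss of viability.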

A further assay relates to KB-3-1. The experiment in a line: Cytotoxic Profiling of Annotated Libraries Using Quantitative High-Throughput Screening (AID 1296008). Note: % is set by controls: 0 for no effect and ±100 for the full control effect; nearly all actives have a fitted effect of over 60% in size. The conditions noted are these: Five cell lines viability, CellTiter-Glo ATP luminescence, 48-72 h; max response: active compounds read low. Summed up: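 Cytotoxicity was measured as CellTiter-Glo ATP luminescence, read after 10 min at room temperature. Compound treatment of the cells lasted 48 or 72 hr at 37 degrees Celsius in a qHTS format.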

On to `O.O.O.O=C([O-])C(O)C(O)C(=O)[O-].O=C([O-])C(O)C(O)C(=O)[O-].[K+].[K+].[Sb].[Sb]` (configuration not stated), for which the Potency in assay [1] was 708 nM (active). Besides, the max response in the assay on KB-3-1 was -33.9%.
